Experimental data reported in PubChem BioAssay AID485317 (Broad Institute, 2010).
Among all 290,000 compounds or so, about 11,000 (3.8%) were called active. The sample as a whole holds a higher share of actives than the screen did. Unmarked numbers belong to inactive results.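 Rule for the calls: active = mean replicate inhibition above about 79%, with every replicate also reaching it (limit read from the data); inconclusive = only one of the two criteria met; inactive = mean below limit and not every replicate reaching it.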

target: FAD-linked sulfhydryl oxidase ALR (Homo sapiens) (UniProt P55789); assay: inhibitors of human ALR sulfhydryl oxidase, primary screen, biochemical, H2O2 detection, HRP-luminol luminescence, single point (AID 485317); conditions: purified ALR, DTT oxidation, active compounds read high, concentration not given here
Sequence (P55789 whole entry, looked up): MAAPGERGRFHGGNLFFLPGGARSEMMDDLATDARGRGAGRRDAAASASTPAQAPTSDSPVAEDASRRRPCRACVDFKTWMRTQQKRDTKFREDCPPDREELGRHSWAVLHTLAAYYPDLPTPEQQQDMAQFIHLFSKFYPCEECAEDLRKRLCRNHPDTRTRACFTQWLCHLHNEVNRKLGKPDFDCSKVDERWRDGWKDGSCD

Compound | inhibition
COc1ccc2c(CC(=O)NNC(=O)c3ccccc3F)coc2c1 | -9.32%
Cc1ccc(S(=O)(=O)N2[C@@H](c3ccccc3F)C(C(=O)O)=CC[C@H]2c2ccc(Cl)cc2)cc1 | 2.55%
CC(=O)c1ccc(NC(=O)c2sc3nc4n(c(=O)c3c2C)CCCCC4)cc1 | -6.68%
O=C(NCC#CCSc1nnc(-c2cccc3ccccc23)o1)c1cccs1 | -4.12%
COc1cccc(C(=O)Nc2ccc(N3CCCC3)cc2)c1 | 100% (active)
COC(=O)c1ccc(NC(=O)CSc2nnc(CNc3ccc(OC)cc3)n2C)cc1 | -7.45%
CCC(C)N1C(=S)SC(C)(C)C1N(O)C(=O)NC1CCCCC1 (stereo not given) | -8.63%
CN(C(=O)CSc1nnc(-c2ccc3c(c2)OCO3)o1)C1CCS(=O)(=O)C1 (stereo not given) | -1.02%
COc1cc(OC)cc(C(=O)NCC(=O)N2CCCCCCC2)c1 | -4.06%
CCC(CO)Oc1cc(NC(=O)c2cccc(F)c2)c2ncn(C(C)C)c2c1 (stereo not given) | -32.8%
Cc1ccc(S(=O)(=O)N2CCCCC2)cc1NC(=O)CCNC(=O)c1ccccc1 | -5.33%
C=CCn1c(SCC(=O)CC(=O)OCC)nc2cc(C(=O)N3CCC(C(N)=O)CC3)ccc2c1=O | 26.8%
O=C(c1cc(-c2ccc(F)cc2)on1)N1CCN(c2ccc(F)cc2)CC1 | 1.89%
Cc1ccc(NCc2n[nH]c(=S)n2-c2ccccc2)cc1Cl | 88.3% (active)
CCOc1cc(/C=C/C(=O)OCC(=O)NCCN2C(=O)CSC2=O)ccc1OCC(C)C | 2.31%
CN(CC(=O)NC1CCCCC1)S(=O)(=O)c1ccc(Br)s1 | -15%
Cc1cccn2cc(-c3cccc(S(=O)(=O)N4CCCCC4)c3)nc12 | 90.9% (active)
O=C(O)c1cccc(S(=O)(=O)Nc2ccc(O)cc2Sc2nc3ccccc3s2)c1 | 98.9% (active)
COc1ccc(NC2CCCN(C(=O)c3ccncc3)C2)cc1 (stereo not given) | 95.8% (active)
COc1ccc(Br)cc1CN(C)C(=O)C1CC(=O)N(C2CCCC2)C1 (stereo not given) | -9.84%

Compound | inhibition
Cc1cc(O)c(C2(O)C(=O)Nc3ccccc32)cc1C (stereo not given) | 16.1%
CCOC(=O)N1CCN(C(=O)c2ccc3c(c2)N(Cc2ccc(C)cc2)CCS3)CC1 | 93.4% (active)
COc1ccccc1S(=O)(=O)NCc1ccc(C(=O)N(C)Cc2ccc(F)cc2)cc1 | -4.34%
CSc1ncccc1C(=O)Nc1nc2ccc(F)cc2s1 | -2.85%
COc1cc(OC)cc(-c2nc3nc(C)c(CCC(=O)NCc4ccco4)c(C)n3n2)c1 | 0.656%
COc1cc(/C=C/C(=O)OCC(=O)NCCCc2ccccc2)ccc1O | 92.7% (active)
CCCN(CC1CC1)C(=S)NC(=O)c1ccccc1Br | -2.06%
COc1ccc(-c2cc3ncccc3cn2)cc1 | 23.1%
O=C1CC[C@H](O)CCN1[C@H](CSc1ccc(Br)cc1)Cc1ccccc1 | 11.4%
S=c1[nH]nc(CSCc2ccc(Cl)cc2Cl)n1-c1ccccc1 | 1.91%
COc1ccc(C2CC(c3cccs3)=NN2c2ccccc2)cc1 (stereo not given) | 97.6% (active)
O=C(Nc1ccc(F)cc1)N1CCCC(c2nc3c(nnn3Cc3ccccc3Cl)c(=O)[nH]2)C1 (stereo not given) | -24.5%
O=S(=O)(Nc1ccc2cn[nH]c2c1)c1ccccc1 | -80.8%
CCOc1ccc(N=Cc2c(O)n(-c3cccc(C)n3)c(=O)c3ccccc23)cc1 | -11.1%
COc1ccc(Cl)cc1C(=O)OCC(=O)NCc1cccs1 | -0.428%
Cc1ccc(NC(=O)CSc2nn3c(=O)c(C)nnc3s2)cc1Cl | 98.9% (active)
O=C(N/N=C\c1ccc(Br)cc1)c1ccc(Cn2cccn2)o1 | 0.182%
O=S(=O)(Nc1ncnc2sccc12)c1cccc(F)c1 | 8.21%
COc1ccc(-c2nc(CS(=O)CC(=O)NCc3ccccc3)c(C)o2)cc1OC (stereo not given) | 98.9% (active)
CCOC(=O)c1ccc(NC2Nc3cc(C)nn3S2)cc1 (stereo not given) | -10.5%

Compound | inhibition
O=C(Nc1nnc(-c2ccccc2)o1)c1cccc(S(=O)(=O)N2CCOCC2)c1 | 9.18%
O=C(NCCC1CCCCN1S(=O)(=O)c1ccc(F)cc1)C(=O)NC1CC1 (stereo not given) | -2.2%
Cn1c(CNC(=O)c2ccccc2F)nnc1SCc1ccc(F)cc1 | -2.09%
COc1ccc(N2CCN(S(=O)(=O)c3cc4c5c(c3)C(C)C(=O)N5CCC4)CC2)cc1 (stereo not given) | 22.9%
CCOCCn1[nH]c2ccccc2c1=O | 52.9%
Cc1ccc(N/N=C2\COC(C)(C)CC2=O)cc1 | 98.6% (active)
CC(NC(=O)Nc1ccccc1)C(c1cccs1)N1CCN(c2ccccc2)CC1 (stereo not given) | 1.95%
CC(C)n1c(COc2ccccc2)nc2ccccc21 | 14.1%
C=CCOc1ccc(/C=N/NC(=O)C(C)Sc2ccccn2)cc1OCC (stereo not given) | -4.04%
COc1ccc(NCc2nnc(SCc3ccccc3)n2-c2ccc(OC)cc2)cc1 | 91.9% (active)
O=C(OCc1cc(=O)n2ccsc2n1)C1(c2ccc(Cl)cc2)CC1 | -1.54%
Cc1ccc(NC(=O)CN(C)C(=O)c2ccc(Cl)c(S(=O)(=O)NCc3ccco3)c2)cc1 | -3.45%
CN(C)C(=O)COC(=O)c1cccc(S(=O)(=O)N2CC3(C)CC2CC(C)(C)C3)c1 (stereo not given) | -0.802%
CCC(CC)c1nnc(NC(=O)C2=COCCO2)s1 | 2.79%
COc1ccc(C(=O)Nc2ccccc2C(=O)NCc2ccco2)cc1 | -4.1%
Cc1nc2ccccc2c(=O)n1-c1ccc(NS(=O)(=O)c2ccc(F)cc2F)cc1 | -10.6%
CN1CCN(C(=O)c2ccc(-c3ccc(Br)cc3)o2)CC1 | 6.66%
Oc1ccc2nc(Cc3ccccc3)[nH]c2c1 | 98.6% (active)
Cc1cc(=O)oc2c(C)c(OC(C)C(=O)NC3CCN(Cc4ccccc4)CC3)ccc12 (stereo not given) | 2.88%
Cc1cc(=O)oc2cc(OCCC[n+]3ccccc3)ccc12 | -10.6%
